Results published in PubChem BioAssay.
Active and inactive are the calls of the source.

Tests used:
[1] = test system: Plasmodium falciparum Sir2 (PF13_0152, Sir2A); assay: Plasmodium falciparum Sir2A binding compounds – biochemical, small-molecule microarray, 635 nm fluorescence, primary screen (AID 1098); details: fluorescence 635 nm, higher = more signal;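 also: score merges spot fluorescence intensity with its signal-to-noise ratio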
[2] = probe aDKK1 binding to arrayed compounds – biochemical, biotinylated probe, 635/667 nm fluorescence, primary screen (AID 1099); details: small-molecule microarray, higher = more signal;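 also: score merges 667nm spot fluorescence with signal to noise across triplicate slides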
[3] = probe aCHRDL2 binding to arrayed compounds – biochemical, biotinylated probe, 635/667 nm fluorescence, primary screen (AID 1100); details: small-molecule microarray, higher = more signal
[4] = change in splice reporter luminescence, either direction, cell-based, HEK293, spliceosome inhibition project, primary screen (AID 1101); details: HEK293 splicing luciferase reporter, 24 h, higher = more signal, called active from +8 up or from −8 down;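 also: HEK293 cells carrying a splicing-competent luciferase reporter gene; test concentration not given here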
[5] = molecular target: Fibroblast growth factor 10 (Homo sapiens) (UniProt O15520); assay: compounds binding fibroblast growth factor 10 – biochemical, small-molecule microarray, 635 nm fluorescence, primary screen (AID 1102); details: FGF10 binding, fluorescence 635 nm, higher = more signal
Sequence of Fibroblast growth factor 10 (Homo sapiens) (O15520 whole entry, looked up): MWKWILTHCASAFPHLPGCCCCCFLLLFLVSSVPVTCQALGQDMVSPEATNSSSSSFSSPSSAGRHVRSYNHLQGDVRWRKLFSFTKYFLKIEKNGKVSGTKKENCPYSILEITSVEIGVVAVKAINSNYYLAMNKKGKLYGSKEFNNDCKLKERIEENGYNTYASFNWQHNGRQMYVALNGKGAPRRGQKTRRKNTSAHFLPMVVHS

[6] = test system: glycogen synthase kinase-3 (GSK3A per assay name; protocol says GSK3B); assay: compounds binding glycogen synthase kinase-3 – biochemical, small-molecule microarray, 635 nm fluorescence, GSK3A, primary screen (AID 1103); details: fluorescence 635 nm, higher = more signal; also: the record names both GSK3A and GSK3B
[7] = molecular target: Epidermal growth factor receptor (Homo sapiens) (UniProt P00533); assay: compounds binding epidermal growth factor receptor – biochemical, small-molecule microarray, 635 nm fluorescence, primary screen (AID 1104); details: EGFR binding, higher = more signal;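 also: score merges 667 nm emission intensity with spot signal to noise over triplicate slides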
Sequence of Epidermal growth factor receptor (Homo sapiens) (P00533 whole entry, looked up): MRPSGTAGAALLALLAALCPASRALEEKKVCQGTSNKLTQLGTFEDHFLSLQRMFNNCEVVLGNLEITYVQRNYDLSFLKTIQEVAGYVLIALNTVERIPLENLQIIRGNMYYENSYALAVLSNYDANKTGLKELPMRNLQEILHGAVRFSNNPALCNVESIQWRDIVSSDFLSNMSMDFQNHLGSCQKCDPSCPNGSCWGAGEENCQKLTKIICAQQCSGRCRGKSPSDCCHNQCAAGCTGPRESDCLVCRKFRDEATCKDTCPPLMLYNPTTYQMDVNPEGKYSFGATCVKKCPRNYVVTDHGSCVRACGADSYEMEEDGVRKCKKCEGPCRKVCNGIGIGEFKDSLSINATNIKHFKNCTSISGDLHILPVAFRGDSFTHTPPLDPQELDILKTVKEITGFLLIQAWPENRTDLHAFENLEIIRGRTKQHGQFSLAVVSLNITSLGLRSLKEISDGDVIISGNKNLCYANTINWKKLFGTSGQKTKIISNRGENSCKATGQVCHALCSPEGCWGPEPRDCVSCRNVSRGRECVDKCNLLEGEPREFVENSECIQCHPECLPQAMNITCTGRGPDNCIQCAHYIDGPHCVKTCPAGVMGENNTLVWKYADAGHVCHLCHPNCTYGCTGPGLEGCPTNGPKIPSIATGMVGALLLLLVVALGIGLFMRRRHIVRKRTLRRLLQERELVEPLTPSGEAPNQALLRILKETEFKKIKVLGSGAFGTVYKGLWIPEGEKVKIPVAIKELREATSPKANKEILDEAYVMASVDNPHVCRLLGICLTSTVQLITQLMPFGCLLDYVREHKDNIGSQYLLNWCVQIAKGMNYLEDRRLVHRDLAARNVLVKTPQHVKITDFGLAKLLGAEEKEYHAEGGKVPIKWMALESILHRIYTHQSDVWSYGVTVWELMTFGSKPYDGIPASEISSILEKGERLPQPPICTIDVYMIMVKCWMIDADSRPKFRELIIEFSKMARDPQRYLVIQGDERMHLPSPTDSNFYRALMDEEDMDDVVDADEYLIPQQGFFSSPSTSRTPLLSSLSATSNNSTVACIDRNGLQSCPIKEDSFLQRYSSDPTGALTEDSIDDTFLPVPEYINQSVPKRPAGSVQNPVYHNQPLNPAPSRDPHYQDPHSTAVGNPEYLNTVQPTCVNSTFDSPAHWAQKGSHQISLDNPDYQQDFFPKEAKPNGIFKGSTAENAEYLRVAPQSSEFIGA

[8] = molecular target: Follistatin-related protein 3 (Homo sapiens) (UniProt O95633); assay: compounds binding follistatin-related protein 3 – biochemical, small-molecule microarray, 635 nm fluorescence, primary screen (AID 1105); details: FSTL3 binding, higher = more signal;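 also: score merges emission near 667 nm and signal to noise per printed spot across three slides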
Sequence of Follistatin-related protein 3 (Homo sapiens) (O95633 whole entry, looked up): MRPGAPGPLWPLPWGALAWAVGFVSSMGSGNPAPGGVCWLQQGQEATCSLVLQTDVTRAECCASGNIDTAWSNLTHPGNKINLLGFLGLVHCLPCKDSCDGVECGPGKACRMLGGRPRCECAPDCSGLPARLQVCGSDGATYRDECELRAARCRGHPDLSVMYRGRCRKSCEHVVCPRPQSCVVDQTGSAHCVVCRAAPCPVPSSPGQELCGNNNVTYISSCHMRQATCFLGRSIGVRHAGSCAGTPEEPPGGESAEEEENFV

[9] = molecular target: Dickkopf-related protein 1 (Homo sapiens) (UniProt O94907); assay: small molecules binding DKK1 protein – biochemical, small-molecule microarray, 635 nm fluorescence scan, primary screen (AID 1106); details: higher = more signal;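 also: score merges emission near 667 nm with signal to noise over three replicate slides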
Sequence of Dickkopf-related protein 1 (Homo sapiens) (O94907 whole entry, looked up): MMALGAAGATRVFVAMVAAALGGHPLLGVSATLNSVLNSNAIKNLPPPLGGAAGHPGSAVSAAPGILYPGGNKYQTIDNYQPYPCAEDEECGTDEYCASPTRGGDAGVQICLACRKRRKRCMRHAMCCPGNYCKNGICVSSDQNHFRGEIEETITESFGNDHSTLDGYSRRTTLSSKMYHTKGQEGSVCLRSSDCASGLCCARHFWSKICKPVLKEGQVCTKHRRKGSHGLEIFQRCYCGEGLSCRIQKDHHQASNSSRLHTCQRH

[10] = test system: Inhibin beta A chain (activin A); assay: small molecules binding activin A – biochemical, small-molecule microarray, 635 nm fluorescence scan, primary screen (AID 1107); details: INHBA, higher = more signal;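 also: mouse activin A protein probed at 4.33 µg/mL on printed slides; score merges bound-protein fluorescence near 667 nm with spot signal-to-noise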
[11] = test system: Human papillomavirus type 1a protein E7 (residues 44-93); assay: small molecules binding HPV E7 44-93 – biochemical, small-molecule microarray, residues 44-93, 635 nm fluorescence, primary screen (AID 1108); details: fluorescence 635 nm, higher = more signal;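 also: E7 fragment applied at 1 µg/mL in TBST for 1 h at 4 C; score combines spot fluorescence with its signal to noise ratio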
[12] = hepatitis C replication reporter changes, two-sided – Huh7 cells, luciferase reporter, HCV replication inhibitor project, primary screen (AID 1109); details: Huh7 HCV replicon luciferase reporter, 48 h; higher = more signal;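 also: huh7 hepatoma cells harbouring a luciferase neomycin HCV replicon reporter; luciferase luminescence as measure of HCV replicon replication; test concentration not given here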
[13] = molecular target: Left-right determination factor 2 (Homo sapiens) (UniProt O00292); assay: small molecules binding LEFTY2 protein – biochemical, small-molecule microarray, 635 nm fluorescence scan, primary screen (AID 1110); details: higher = more signal
Sequence of Left-right determination factor 2 (Homo sapiens) (O00292 whole entry, looked up): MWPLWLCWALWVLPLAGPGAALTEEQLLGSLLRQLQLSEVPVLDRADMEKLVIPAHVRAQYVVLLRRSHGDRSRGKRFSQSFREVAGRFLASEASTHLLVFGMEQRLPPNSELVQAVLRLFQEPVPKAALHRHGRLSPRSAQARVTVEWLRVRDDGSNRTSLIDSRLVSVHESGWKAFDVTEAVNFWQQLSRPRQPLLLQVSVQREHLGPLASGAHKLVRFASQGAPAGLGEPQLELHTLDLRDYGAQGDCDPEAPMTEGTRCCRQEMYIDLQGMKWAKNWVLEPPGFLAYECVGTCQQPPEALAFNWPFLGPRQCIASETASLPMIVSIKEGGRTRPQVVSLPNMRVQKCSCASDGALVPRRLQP

[14] = molecular target: Calmodulin-1 (Homo sapiens) (UniProt P0DP23); assay: small molecules binding calmodulin-1 with EGTA – biochemical, small-molecule microarray, Cy5-labelled CALM1, profiling panel (AID 1111); details: Cy5-CALM1 binding fluorescence, higher = more signal;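 also: labelled calmodulin applied in Tris saline Tween buffer holding calcium plus EGTA and DTT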
[15] = molecular target: Calmodulin-1 (Homo sapiens) (UniProt P0DP23); assay: small molecules binding Ca-loaded calmodulin-1 – biochemical, small-molecule microarray, Cy5-labelled CALM1, plus calcium, artefact control for SMM control-protein annotation, profiling panel (AID 1112); details: Cy5-CALM1 binding fluorescence, higher = more signal;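 also: score merges spot fluorescence with signal to noise from triplicate slides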
[16] = probe aWnt5a binding to arrayed compounds – biochemical, biotinylated probe, 635/667 nm fluorescence, primary screen (AID 1113); details: small-molecule microarray, higher = more signal;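 also: score merges 667 nm fluorescence intensity with signal-to-noise per printed feature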
[17] = probe aShh binding to arrayed compounds – biochemical, biotinylated probe, 635/667 nm fluorescence, primary screen (AID 1114); details: small-molecule microarray, higher = more signal;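 also: probe is biotin-labelled aShh protein from a stem cell growth factor screen; measures binding of labelled protein to compounds printed on the slide; score merges feature fluorescence at 667 nm with signal-to-noise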
[18] = probe aNog binding to arrayed compounds – biochemical, biotinylated probe, 635/667 nm fluorescence, primary screen (AID 1115); details: small-molecule microarray, higher = more signal;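 also: probe is biotinylated aNog protein used at 0.15 µg/mL for 1 h at 4 C; z-score combines 667 nm fluorescence of each spot with its signal to noise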
[19] = molecular target: Torsin-1A-interacting protein 1 (Homo sapiens) (UniProt Q5JTV8); assay: compound microarray binding of lysate hLAP1 – cell lysate, small-molecule microarray, COS7 lysate, 635/667 nm fluorescence, primary screen (AID 1116); details: 635 nm fluorescence, higher = more signal
Sequence of Torsin-1A-interacting protein 1 (Homo sapiens) (Q5JTV8 whole entry, looked up): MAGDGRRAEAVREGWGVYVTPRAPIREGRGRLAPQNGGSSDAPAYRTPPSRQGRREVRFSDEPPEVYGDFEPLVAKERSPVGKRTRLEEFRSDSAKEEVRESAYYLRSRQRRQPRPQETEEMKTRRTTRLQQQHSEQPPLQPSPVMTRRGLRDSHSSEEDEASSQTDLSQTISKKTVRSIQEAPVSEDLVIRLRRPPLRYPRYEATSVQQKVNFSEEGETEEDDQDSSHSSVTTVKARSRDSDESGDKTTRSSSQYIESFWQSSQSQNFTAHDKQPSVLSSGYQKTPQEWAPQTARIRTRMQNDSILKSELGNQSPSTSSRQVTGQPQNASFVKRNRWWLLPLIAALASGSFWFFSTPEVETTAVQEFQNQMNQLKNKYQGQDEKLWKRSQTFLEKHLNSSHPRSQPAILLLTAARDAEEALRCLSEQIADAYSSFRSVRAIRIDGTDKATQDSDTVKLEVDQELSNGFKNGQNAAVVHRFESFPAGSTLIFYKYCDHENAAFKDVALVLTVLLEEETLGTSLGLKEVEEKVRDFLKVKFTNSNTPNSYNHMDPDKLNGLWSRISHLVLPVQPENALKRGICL

[20] = molecular target: Alpha-bungarotoxin (Bungarus multicinctus) (UniProt P60615); assay: compounds binding labelled alpha-BTX control protein – biochemical, small-molecule microarray, Alexa647 label, 635/667 nm fluorescence, artefact control for SMM control protein annotation, profiling panel (AID 1117); details: alpha-BTX-A647 binding fluorescence, higher = more signal
Sequence of Alpha-bungarotoxin (Bungarus multicinctus) (P60615 whole entry, looked up): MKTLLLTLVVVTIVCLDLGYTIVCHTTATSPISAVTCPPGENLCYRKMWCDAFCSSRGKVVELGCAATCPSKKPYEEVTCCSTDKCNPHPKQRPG

SMILES	composite z-score [1]	composite z-score [2]	composite z-score [3]	z-score [4]	composite z-score [5]	composite z-score [6]	composite z-score [7]	composite z-score [8]	composite z-score [9]	composite z-score [10]	composite z-score [11]	z-score [12]	composite z-score [13]	composite z-score [14]	composite z-score [15]	composite z-score [16]	composite z-score [17]	composite z-score [18]	composite z-score [19]	composite z-score [20]
CC[C@@H]1C=C(C(=O)O)[C@H](c2ccc(C(C)C)cc2)N1S(=O)(=O)c1ccc(C)cc1	1.25	1.1	0.86	-0.0593 (inactive)	1.08	1.15	0.001	1.18	-0.172	0.769	1.27	-0.868	0.615	2.38	0.692	0.019	0.519	-0.443	2.19	2.12
O=C1C2C=CC(C(O)c3ccc(B(O)O)cc3)N(Nc3ccc([N+](=O)[O-])cc3)C2C(=O)N1c1ccccc1 (stereo not given)	0.76	0.627	0.642	0.98 (inactive)	1.11	1.19	0.415	0.998	-0.0757	0.0102	1.38	-4.39	0.528	0.394	0.218	-0.0107	-0.0146	0.46	0.151	0.435
Cc1ccccc1/C=C/C=O	0.939	-0.275	0.297	-0.0672 (inactive)	-0.435	-1.09	-0.813	-0.303	-0.243	0.612	-1.54	0.19	-0.615	-0.559	-0.161	-0.172	-0.154	-0.41	-0.23	-0.465
CN(C)CCCN1C(=O)[C@@]2(c3ccc([N+](=O)[O-])cc3)CC(=O)N(C3CCCCC3)[C@@H]2c2ccc(CO)cc21	-0.34	-0.0972	0.196	-0.447 (inactive)	0.835	-0.808	0.108	-0.0207	-0.162	0.731	-0.274	-0.493	0.0478	-0.126	-0.361	-0.104	-0.304	-0.118	-1.4	0.25
O=[N+]([O-])c1ccc(C[n+]2ccc(CCCO)cc2)o1	0.513	0.762	0.805	0.115 (inactive)	1.54	0.634	0.396	1.13	1.08	0.918	1.15	-0.341	0.69	1.2	0.561	-0.0364	-0.0035	-0.278	0.261	1.47
Cn1c2c(c3ccccc31)C(=O)C1NC2C=CC1(C)C(=O)OCc1ccccc1 (stereo not given)	1.15	0.347	1.26	0.167 (inactive)	-0.667	-0.788	-1.57	-1.58	-2.53	0.674	-0.369	-0.836	-1.71	0.682	1.13	-0.0887	0.123	0.771	1.38	1.92
COC(=O)[C@@]1(Cc2ccc(OC)cc2)[C@H]2c3cc(C(=O)N(C)C)n(Cc4ccc(OC)c(OC)c4)c3C[C@H]2CN1C(=O)c1ccccc1	0.851	0.476	1.16	-2.25 (inactive)	0.81	1.28	0.149	0.943	-0.649	0.807	1.46	-1.09	0.0549	1.8	1.08	0.294	0.173	1.03	1.15	1.73
C[N+](C)(C)CCCCNC(=O)[C@H]1C[C@H]2C(=O)N3CCC[C@H]3C(=O)N2[C@H]1c1ccc(O)cc1	1.48	0.0607	-0.152	0.0339 (inactive)	1.39	0.521	0.967	1.49	1.82	-0.443	0.257	-1.25	1.28	-0.546	-0.368	-0.0236	-0.0146	-0.0662	2.01	1.57
O=C(NCC(O)CO)[C@]1(CCS(=O)(=O)c2ccccc2)N=C(c2ccc(OCCCO)cc2)O[C@@H]1c1ccccc1 (stereo not given in full)	1.11	1.28	1.34	0.833 (inactive)	0.305	0.516	-0.498	-0.365	-0.868	0.529	0.556	-0.326	-0.805	1.99	1.48	-0.0846	0.0756	1.12	2.69	2.41
O=C1C[C@@](C(=O)O)(c2ccc([N+](=O)[O-])cc2)[C@@H](c2ccc(CO)cc2I)N1CC12CC3CC(CC(C3)C1)C2	0.816	1.23	1.13	-0.0388 (inactive)	0.248	0.48	0.12	0.206	-1.1	0.723	0.997	-3.31	-0.44	1.67	0.889	0.0206	0.0434	0.108	0.817	2.3
COCCOC(=O)N1C(=O)[C@@]2(c3cc(C#Cc4ccc(OC)cc4)ccc31)[C@H](c1ccc(O)cc1)N1[C@H](c3ccccc3)[C@H](c3ccccc3)OC(=O)[C@H]1[C@@H]2C(=O)N1CCN(c2ncccn2)CC1	0.408	-0.544	0.245	0.477 (inactive)	0.735	-0.0597	0.375	0.85	0.355	0.349	1.37	-1.05	0.224	0.966	0.361	-0.0846	-0.441	-0.124	0.596	0.829
